For 40 sequences, binding signal results are on record in publication PMC7862700, “An all-to-all approach to the identification of sequence-specific readers for epigenetic DNA modifications on cytosine”.

The first test concerns the target T1, ETV2 (Homo sapiens, UniProt O00321 1-342).
T1 sequence: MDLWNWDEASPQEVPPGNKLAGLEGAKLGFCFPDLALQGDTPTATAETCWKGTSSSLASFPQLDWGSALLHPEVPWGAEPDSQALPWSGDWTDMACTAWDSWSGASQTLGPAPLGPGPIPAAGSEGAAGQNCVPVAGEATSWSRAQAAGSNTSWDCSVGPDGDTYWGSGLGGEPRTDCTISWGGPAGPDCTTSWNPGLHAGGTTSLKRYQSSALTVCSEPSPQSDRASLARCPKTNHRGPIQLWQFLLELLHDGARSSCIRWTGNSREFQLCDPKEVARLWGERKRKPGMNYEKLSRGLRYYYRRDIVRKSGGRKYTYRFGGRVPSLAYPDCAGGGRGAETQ
The test is described as follows: DAPPL (digital affinity profiling via proximity ligation, sequencing); 10 mM Tris-HCl pH 7.5, 50 mM NaCl, 1 mM DTT, 4% glycerol, room temperature, 30 min; GST-TFs on glutathione beads, 16-mer random dsDNA library, 0.1% formaldehyde crosslink after washing; high values mean tight binding. Conditions: protein: recombinant; tags: N-terminal GST; dsDNA, one strand shown. In a few lines:
(§1)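 Human transcription factors carrying a GST fusion were produced in yeast, bound to glutathione beads, tagged with DNA barcodes and pooled together with a tag-only sample. Each pool was held with 200 nmole of a random double-stranded 16-mer DNA library in Tris/NaCl/DTT/glycerol buffer for 30 min at room temperature, then washed, crosslinked in 0.1% formaldehyde, proximity-ligated with BsaI/T4 ligase (1 h, 37 °C), PCR-amplified and sequenced on an Illumina NextSeq500. Binding signal is the read frequency of each hexamer for a given factor divided by its frequency in the tag-only sample.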
As to CACTTG, the binding signal is 1.36 fold enrichment (6-mer frequency, TF over GST control).
On the same count and under the same terms, next, TACGTT: 1.27 fold enrichment (6-mer frequency, TF over GST control); CATTCG: 1.22 fold enrichment (6-mer frequency, TF over GST control).
On the same count and under the same terms, then CCTTCG, with 1.39 fold enrichment (6-mer frequency, TF over GST control).
The same measure, in the same setting: next, TGACCT: 1.65 fold enrichment (6-mer frequency, TF over GST control); TATAAC: 1.1 fold enrichment (6-mer frequency, TF over GST control).
Take CTTTCA: the binding signal was 1.42 fold enrichment (6-mer frequency, TF over GST control).
Regarding AATATT, the binding signal is 1.23 fold enrichment (6-mer frequency, TF over GST control).
The same measure, in the same setting: next, CTTGCA: 1.45 fold enrichment (6-mer frequency, TF over GST control); TTGCGG: 1.31 fold enrichment (6-mer frequency, TF over GST control); TCTGTT: 1.3 fold enrichment (6-mer frequency, TF over GST control).
Same read-out and setting: next, TCCTGG: 2.03 fold enrichment (6-mer frequency, TF over GST control); CGAAAA: 1.04 fold enrichment (6-mer frequency, TF over GST control).
Take TAATCC: the binding signal was 1.2 fold enrichment (6-mer frequency, TF over GST control).
The same measure, in the same setting: next, TTTCTT: 1.24 fold enrichment (6-mer frequency, TF over GST control); CTCAGC: 1.31 fold enrichment (6-mer frequency, TF over GST control).
On the same count and under the same terms, then ACTTGT, with 1.31 fold enrichment (6-mer frequency, TF over GST control).
Turning to CTTCTA, the binding signal was 1.49 fold enrichment (6-mer frequency, TF over GST control).
On the same count and under the same terms, next, TTCGAT: 1.23 fold enrichment (6-mer frequency, TF over GST control).
Same read-out and setting: next, TCTCCG: 1.47 fold enrichment (6-mer frequency, TF over GST control).

Another test has as its target T2, ELF3 (Homo sapiens, UniProt P78545 1-371).
T2 sequence: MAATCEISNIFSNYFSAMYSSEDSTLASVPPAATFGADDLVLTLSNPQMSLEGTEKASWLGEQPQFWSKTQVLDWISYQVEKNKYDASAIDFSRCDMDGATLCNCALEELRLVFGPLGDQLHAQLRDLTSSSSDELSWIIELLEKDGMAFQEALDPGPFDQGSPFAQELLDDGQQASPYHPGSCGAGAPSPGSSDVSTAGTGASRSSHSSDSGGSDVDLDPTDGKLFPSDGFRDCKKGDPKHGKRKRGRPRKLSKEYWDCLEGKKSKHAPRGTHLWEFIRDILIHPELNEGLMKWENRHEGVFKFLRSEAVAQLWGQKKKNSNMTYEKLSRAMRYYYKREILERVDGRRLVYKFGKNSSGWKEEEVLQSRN
The test is described as above. Conditions: protein: recombinant; tags: N-terminal GST; dsDNA, one strand shown. In a few lines: as §1
TGGCAA: the binding signal is 1.03 fold enrichment (6-mer frequency, TF over GST control).
The same measure, in the same setting: then AATAAC, with 1.25 fold enrichment (6-mer frequency, TF over GST control); and ATTTGT, with 1.41 fold enrichment (6-mer frequency, TF over GST control).
In the case of CTGGCA, the binding signal was 1.3 fold enrichment (6-mer frequency, TF over GST control).
As to GCTTAT, the binding signal was 1.29 fold enrichment (6-mer frequency, TF over GST control).
Same read-out and setting: next, TGTCTA: 1.06 fold enrichment (6-mer frequency, TF over GST control); GCCGAT: 1.02 fold enrichment (6-mer frequency, TF over GST control); ATTGGG: 1.22 fold enrichment (6-mer frequency, TF over GST control).
On the same count and under the same terms, next, TTGATC: 1.01 fold enrichment (6-mer frequency, TF over GST control); AATCGC: 1.08 fold enrichment (6-mer frequency, TF over GST control).
Same read-out and setting: then CCTCTC, with 1.5 fold enrichment (6-mer frequency, TF over GST control).
On to CCTCTT, for which the binding signal is 1.32 fold enrichment (6-mer frequency, TF over GST control).
The same measure, in the same setting: next, TTTGGA: 1.13 fold enrichment (6-mer frequency, TF over GST control); TCTACA: 1.22 fold enrichment (6-mer frequency, TF over GST control).
For the sequence TCTCGC, the binding signal is 1.88 fold enrichment (6-mer frequency, TF over GST control).
On the same count and under the same terms, then CTGATG, with 1.65 fold enrichment (6-mer frequency, TF over GST control).
As to CTGATC, the binding signal was 1.25 fold enrichment (6-mer frequency, TF over GST control).
As to CTCATC, the binding signal is 1.49 fold enrichment (6-mer frequency, TF over GST control).
Still for that read-out and setting: next, ATATTT: 1.54 fold enrichment (6-mer frequency, TF over GST control); TACAAT: 1.36 fold enrichment (6-mer frequency, TF over GST control).
Take CACTTG: the binding signal was 1.41 fold enrichment (6-mer frequency, TF over GST control).
Take TACGTT: the binding signal is 1.12 fold enrichment (6-mer frequency, TF over GST control).
As for CATTCG, the binding signal is 1.25 fold enrichment (6-mer frequency, TF over GST control).
Still for that read-out and setting: next, CCTTCG: 1.28 fold enrichment (6-mer frequency, TF over GST control); TGACCT: 1.68 fold enrichment (6-mer frequency, TF over GST control); TATAAC: 1.25 fold enrichment (6-mer frequency, TF over GST control).
With CTTTCA, the binding signal was 1.18 fold enrichment (6-mer frequency, TF over GST control).
Same read-out and setting: next, AATATT: 1.36 fold enrichment (6-mer frequency, TF over GST control); CTTGCA: 1.3 fold enrichment (6-mer frequency, TF over GST control); TTGCGG: 1.42 fold enrichment (6-mer frequency, TF over GST control).
Still for that read-out and setting: next, TCTGTT: 1.53 fold enrichment (6-mer frequency, TF over GST control).
Same read-out and setting: then TCCTGG, with 1.17 fold enrichment (6-mer frequency, TF over GST control); and CGAAAA, with 1.01 fold enrichment (6-mer frequency, TF over GST control).
On to TAATCC, for which the binding signal is 1.22 fold enrichment (6-mer frequency, TF over GST control).
The same measure, in the same setting: then TTTCTT, with 1.3 fold enrichment (6-mer frequency, TF over GST control).
For CTCAGC, the binding signal was 1.2 fold enrichment (6-mer frequency, TF over GST control).
Same read-out and setting: then ACTTGT, with 1.16 fold enrichment (6-mer frequency, TF over GST control).
Consider CTTCTA, for which the binding signal was 1.42 fold enrichment (6-mer frequency, TF over GST control).
Same read-out and setting: next, TTCGAT: 1.42 fold enrichment (6-mer frequency, TF over GST control); TCTCCG: 1.2 fold enrichment (6-mer frequency, TF over GST control).
